A selection: hits, their analogues and other compounds. The true share with any hit is near 3.2%.
PrPC TRFRET: inhibitors of human cell surface prion protein PrPC, primary screen, cell-based, TR-FRET. AID 720596, 2013. actives 0.43% (n = 370,000). inhibition, % at 13.8 µM. Major prion protein (Homo sapiens), P04156. TR-FRET read-out; in the data active means inhibition above about 24%; further: 0% = median of the test wells and 100% = reference compound wells
GDH-TPI inh: GDH-TPI coupling enzyme inhibitors, primary screen, artefact control for M. tuberculosis FBA inhibitor project, biochemical, absorbance, full deck; inhibition, % at 4.8 µM; actives 1.2% (n = 360,000); GDH-TPI coupled enzyme counterscreen, NADH absorbance; AID 588335, 2011; in the data active means inhibition above about 30%;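 further: 0% = DMSO wells and 100% = wells lacking the enzyme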
Yp Topo-I inh: Yersinia pestis topoisomerase I inhibitors, primary screen, biochemical, cleavage product accumulation, plate reader, single point; Y. pestis Topo-I cleavage product accumulation; activity, % at 10 µM; actives 0.064% (n = 360,000); AID 504884, 2011; in the data active means activity above about 50%, passing the limit was not always enough
Mtb FBA inh: Mtb FBA enzyme inhibitors, primary screen, biochemical, fluorescence, strain H37Rv; Fructose-bisphosphate aldolase (Mycobacterium tuberculosis (strain ATCC 25618 / H37Rv)), …; purified M. tuberculosis FBA, fluorescence read-out; inhibition, % at 1 µM; actives 2.3% (n = 360,000); in the data active means inhibition above about 27%;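 further: 0% = vehicle and 100% = reference inhibitor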
TcdB inh: TcdB glycohydrolase inhibitors, primary screen, biochemical, single point, plate reader | Toxin B (Clostridioides difficile), P18177 | TcdB glycohydrolase enzymatic assay | actives 0.24% (n = 350,000) | AID 652162, 2013 | inhibition, % at 9.99 µM; in the data active means inhibition above about 10%
* marks the source's active call; other numbers are inactive results; . = no result given; + = active, no number.

SMILES	PrPC TRFRET	GDH-TPI inh	Yp Topo-I inh	Mtb FBA inh	TcdB inh
CCOCCC(=O)Nc1ccc2c(c1)c(=O)n(C)n2-c1ccccc1F	-2	12	1	181*	0
COc1cccc(N2CC(C(=O)N3CCC4(CC3)CC(=O)c3ccccc3O4)CC2=O)c1 (stereo unspecified)	-3	4	217*	9	2
COc1ccccc1NC(=O)N1C[C@@H]2[C@H](c3ccccc31)[C@@H](CO)N2CC1CCOCC1	.	.	.	.	-2
O=C(O)c1cc(NN=Nc2ccc(Br)cc2)cc([N+](=O)[O-])c1	-9	31*	5	-1	2
N#Cc1c(-c2ccccc2)cc(-c2ccccc2)[nH]c1=O	-3	12	7	12	2
Cc1noc(/C=C/c2ccccn2)c1[N+](=O)[O-]	-34	36*	-13	-3	1
O=C(C[C@@H]1CC[C@H]2[C@@H](COC[C@@H](O)CN2Cc2ccc(Cl)cc2)O1)NCCc1ccccc1	.	.	.	.	1
CC(=O)Nc1ccc(-c2nn[nH]n2)cc1	2	-17	5	-4	-2
Cc1c(C(=O)OCC(=O)N(CC(C)C)c2c(N)n(Cc3ccccc3)c(=O)[nH]c2=O)oc2ccccc12	-3	0	82*	-2	5
CCCc1cc(=O)oc2cc(OCC(=O)NCCN3CCOCC3)c(Cl)cc12	3	33*	2	16	-3
FC(F)(F)c1cnc(N/N=C/c2ccncc2)c(Cl)c1	-8	57*	6	0	0
CN(C)c1ccc(C=Nc2ccc(N(C)C)cc2)cc1	-19	32*	-10	-1	.
Cc1cc2oc(=O)cc(CN3CCOCC3)c2c(C)c1Cl	4	-6	-5	137*	1
CCN1C(=O)CSc2ccc(C(=O)NCc3ccccc3OC)cc21	-1	10	5	2	4
Cc1ccc(Cl)cc1-c1ccc(C=Nc2ccc(N3CCOCC3)cc2)o1	-12	33*	-8	1	-4
O=C(NNC(=S)Nc1ccccc1Cl)c1ccncc1	-1	34*	-6	-3	-1
CCCNC(=O)Nc1ccc2c(c1)C(=O)N(C)[C@@H]1CC[C@@H](CC(=O)OC)O[C@@H]1CO2	.	.	.	.	1
CN(C)CCCNc1oc(-c2ccccc2)nc1C#N	-5	6	-5	131*	.
CCN(Cc1ccccc1)c1ccc(/C=N/NC(=O)c2cccc(S(=O)(=O)N3CCOCC3)c2)cc1	9	43*	14	4	.
Cc1cc(C)c2c(n1)nn1c(N3CCN(Cc4ccccc4)CC3)cc(C)nc21	-7	20	4	114*	.
O=C(NC1CCCCC1)N1CC(=O)N2[C@@H](CO)[C@H](c3ccc(/C=C/c4ccccc4)cc3)[C@@H]2C1	.	.	.	.	0
CN(C)C(=O)C[C@H]1C=C[C@H](NC(=O)C2CC2)[C@H](CO)O1	.	.	.	.	1
O=C(c1ccco1)c1cn(CC(=O)N2CCCCCC2)c2ccccc12	3	38*	5	-3	1
O=C1CCCC/C1=C\Nc1ccccc1C(=O)O	-6	5	7	21	.
NS(=O)(=O)c1ccc(NC(=O)COC(=O)/C(=C/c2cccs2)c2cccs2)cc1	4	42*	-9	-3	0
SMILES	PrPC TRFRET	GDH-TPI inh	Yp Topo-I inh	Mtb FBA inh	TcdB inh
COc1ccc(CN(C)C[C@H]2Oc3c(NC(=O)Nc4ccc(F)cc4)cccc3C(=O)N([C@H](C)CO)C[C@H]2C)cc1	.	.	.	.	0
CCOC(=O)c1ccc(-c2ccc(CO)o2)cc1	-7	19	4	+	.
CCC1CCCN1Cn1cnc2c([nH]c3ccc(Cl)cc32)c1=O (stereo unspecified)	3	11	1	4	.
CN(C)C(=O)C[C@@H]1CC[C@H]2[C@@H](COC[C@H](O)CN2CC2CCCC2)O1	.	.	.	.	-9
O=C(NCc1ccccc1)[C@@H]1[C@@H](CO)[C@@H]2Cn3c(cccc3=O)[C@@H]2N1C(=O)C1CC1	.	.	.	.	1
Cc1nn(-c2ccccn2)c2c1-c1nc(N3CCOCC3)ncc1CC2	4	17	0	114*	.
Cc1ccc(C(=O)N/N=C/C2=Cc3ccccc3OC2C)cc1 (stereo unspecified)	2	24	-2	13	1
N#Cc1ccccc1NC(=O)Nc1ccccc1	-16	-3	2	50*	-2
COc1cccc(S(=O)(=O)N(C)C[C@@H]2Oc3ncc(C#CC(C)(C)O)cc3C(=O)N([C@H](C)CO)C[C@@H]2C)c1	.	.	.	.	-1
COC(=O)c1ccc(C(=O)OC)c(NC(=S)N2CCN(c3ccccc3)CC2)c1	7	16	-5	30*	.
COCC(=O)N1C[C@@H](C)[C@@H](OC)CN(C)C(=O)c2cc(NS(C)(=O)=O)ccc2OC[C@H]1C	.	.	.	.	2
COc1ccc(/C=N/Nc2cc(C)nc(NS(=O)(=O)c3ccc(C)cc3)n2)cc1	7	26	10	0	2
O=C(C[C@@H]1CC[C@@H](NC(=O)CC2CC2)[C@@H](CO)O1)NCc1ccc(Cl)cc1	.	.	.	.	0
COc1cccc(/C=C2\Oc3cc(OCC(=O)N4CCC[C@H]4C(=O)O)ccc3C2=O)c1	-47	36*	2	1	2
O=C(N/N=C/c1cc([N+](=O)[O-])ccc1O)c1ccc2c(c1)OCCO2	-5	32*	-11	1	1
CSc1nc2nc(C)cc(-c3ccccc3)n2n1	-1	9	-6	25	.
CC(=O)Nn1cnc2c(c1=O)C1(CCCCC1)Cc1ccccc1-2	-5	-5	12	3	.
CC=Cc1ccc2n(c1=O)C[C@@H]1[C@@H](CO)[C@H](C(=O)NCC3CC3)[C@H]2N1CC1CCOCC1 (mixture of isomers)	.	.	.	.	1
C=C(C)Cn1c2ccc(NC(=O)CCc3cccnc3)cc2c(=O)n1C	-2	13	3	+	0
COCc1cc(C)n(CC(=O)Nc2ccc(Cl)cc2Cl)c(=O)c1C#N	-2	31	-5	122*	.
COc1ccc2oc3ccc(OC)cc3c(=O)c2c1	-7	1	10	49*	.
Cn1c(=O)n(C)c2cc(/C=N/NC(=O)c3ccc(Cl)cc3)ccc21	6	51*	-3	4	0
COc1ccc(/C=N/Nc2ccccn2)cc1OC	-10	33*	-3	0	-2
O=C(Nc1sccc1C(=O)NCc1ccco1)c1cccnc1	0	32*	4	1	.
O=C(C[C@H]1CC[C@@H]2[C@H](COC[C@@H](O)CN2C(=O)c2ccccc2F)O1)NCc1ccc(F)cc1	.	.	.	.	0
CCC(=O)Nc1ccc2c(c1)OC[C@@H](C)N(Cc1cccc(F)c1)C[C@H](C)[C@@H](OC)CN(C)C2=O	.	.	.	.	-1
COCCNC(=O)C[C@H]1CC[C@@H]2[C@H](COc3ccc(NC(=O)c4cc(C)on4)cc3C(=O)N2C)O1	.	.	.	.	0
COc1cccc(NC(=O)COC(=O)CCSc2ccccc2)c1	-3	2	11	-1	0
